Experiment [1] is described as follows: ATG_M_06_CIS: Attagene CIS-FACTORIAL HepG2 Assay for M06 Transcription Factor (Internal Marker) (AID 2282950). The conditions noted are these: HepG2 Attagene CIS-FACTORIAL M06 internal marker reporter; actives raise or lower the signal. In outline: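 Serves as a background control readout. Transfected HepG2 exposed to compounds for 24 h, then reporter transcripts quantified by fluorescent RT-PCR and capillary electrophoresis. Both directions fitted against DMSO baseline.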

In experiment [2] the target is Hypoxia-inducible factor 1-alpha (Homo sapiens) (UniProt Q16665). Briefly: ATG_HIF1a_CIS: Attagene CIS-FACTORIAL HepG2 Assay for human Hypoxia Inducible Factor 1 (HIF1A) (AID 2282951). To be noted: HepG2 Attagene cis-factorial HIF1a reporter transcription; actives raise or lower the signal. Put shortly: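 Dosed 24 h, transfected HepG2 cells yielded total RNA whose reporter transcripts were RT-PCR-amplified and sized by capillary electrophoresis using fluorescent labelling; DMSO defined baseline, with gain and loss of signal both fitted.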

Experiment [3] concerns the target Heat shock factor protein 1 (Homo sapiens) (UniProt Q00613). Briefly: ATG_HSE_CIS: Attagene CIS-FACTORIAL HepG2 Assay for human Heat Shock Transcription Factor 1 (HSE) (AID 2282953). To be noted: HepG2 HSE cis-reporter, Attagene RNA transcription; actives raise or lower the signal. Put shortly: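 Endogenous transcription factor activity in transiently transfected HepG2, read as reporter mRNA by RT-PCR with fluorescent capillary electrophoresis after 24 h. Gain or loss of signal fitted versus DMSO baseline.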

Experiment [4] can be described thus: ATG_PBREM_CIS: Attagene CIS-FACTORIAL HepG2 Assay for human Phenobarbital-responsive Enhancer Module (PBREM) (AID 2282955). To be noted: HepG2 PBREM cis-reporter, Attagene multiplexed transcription; actives raise or lower the signal. Put shortly: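 Transfected liver-derived HepG2 cells exposed 24 h; PBREM reporter transcript quantified via RT-PCR and capillary electrophoresis, with activity in either direction referenced to DMSO.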

Experiment [5] deals with Paired box protein Pax-6 (Homo sapiens) (UniProt P26367). Briefly: ATG_Pax6_CIS: Attagene CIS-FACTORIAL HepG2 Assay for human Paired Box 6 (PAX6) (AID 2282956). To be noted: HepG2 CIS-FACTORIAL PAX6 reporter transcription, RNA readout; actives raise or lower the signal. In outline:
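Read-out is reporter transcript level, measured by RT-PCR with fluorescent primer extension and capillary electrophoresis after 24 h dosing of transfected HepG2 cells. Activity in either direction fitted relative to DMSO control.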

Experiment [6] can be described thus: ATG_PXRE_CIS: Attagene CIS-FACTORIAL HepG2 Assay for human Pregnane X Receptor Element (PXRE) (AID 2282957). To be noted: HepG2 Attagene CIS-FACTORIAL PXRE reporter, mRNA; actives raise or lower the signal. Put shortly:
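Fluorescent capillary electrophoresis of amplified reporter cDNA gave the signal, collected 24 h after dosing HepG2 cells that held transfected cis-element reporter constructs.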

Experiment [7] is described as follows: ATG_PPRE_CIS: Attagene CIS-FACTORIAL HepG2 Assay for human Peroxisome Proliferator-activated Response Element (PPRE) (AID 2282958). To be noted: HepG2 PPRE cis-element reporter, Attagene transcription factor profiling; actives raise or lower the signal. Put shortly:
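Measured endpoint: PPRE-controlled reporter mRNA, detected by RT-PCR and capillary electrophoresis fluorescence, from transiently transfected HepG2 cells 24 h after dosing. Curves fitted in both directions using DMSO baseline.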

A short description of experiment [8]: ATG_RORE_CIS: Attagene CIS-FACTORIAL HepG2 Assay for human RAR-related Orphan Receptor Element (RORE) (AID 2282959). To be noted: HepG2 Attagene cis-factorial RORE reporter, mRNA; actives raise or lower the signal. Put shortly: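 Transiently transfected HepG2 reporter cells were treated 24 h. Reporter transcripts were detected by RT-PCR and capillary electrophoresis, with bidirectional fitting against DMSO.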

Experiment [9] can be described thus: ATG_MRE_CIS: Attagene CIS-FACTORIAL HepG2 Assay for human Metal Responsive Element (MRE) (AID 2282954). The conditions noted are these: HepG2 MRE cis-reporter transcription, Attagene multiplex; actives raise or lower the signal. In outline:
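Readout: capillary electrophoresis of 6-FAM-labelled, HpaI-digested RT-PCR reporter products. System: HepG2 cells carrying transient multiplexed cis reporters, dosed 24 h. Analysis: bidirectional fit, DMSO baseline.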

Experiment [10] deals with Hepatocyte nuclear factor 6 (Homo sapiens) (UniProt Q9UBC0). Briefly: ATG_HNF6_CIS: Attagene CIS-FACTORIAL HepG2 Assay for human Hepatocyte Nuclear Factor 6 (HNF6) (AID 2282952). The conditions noted are these: HepG2 Attagene cis-factorial HNF6 reporter transcription; actives raise or lower the signal. Put shortly: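 Activity values derive from bidirectional fitting against DMSO of reporter mRNA levels, measured by capillary electrophoresis of labelled RT-PCR products from HepG2 cells exposed 24 h.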

Results on 18 compounds are retold here after PubChem BioAssay (EPA / NIEHS).

SMILES strings stand for the structures. “And” between values parts separate entries of the source, which are not always exact repeats. Equal entries are not always repeated. The source holds several records for some structures; these can differ, active in one and inactive in another. The source made the active and inactive calls. Rule for the calls: active = hit-call score of the fitted dose curve at least 0.9, where 1 is the maximum; inactive = score below 0.9.

Chain of Hypoxia-inducible factor 1-alpha (Homo sapiens) (Q16665 whole entry, looked up): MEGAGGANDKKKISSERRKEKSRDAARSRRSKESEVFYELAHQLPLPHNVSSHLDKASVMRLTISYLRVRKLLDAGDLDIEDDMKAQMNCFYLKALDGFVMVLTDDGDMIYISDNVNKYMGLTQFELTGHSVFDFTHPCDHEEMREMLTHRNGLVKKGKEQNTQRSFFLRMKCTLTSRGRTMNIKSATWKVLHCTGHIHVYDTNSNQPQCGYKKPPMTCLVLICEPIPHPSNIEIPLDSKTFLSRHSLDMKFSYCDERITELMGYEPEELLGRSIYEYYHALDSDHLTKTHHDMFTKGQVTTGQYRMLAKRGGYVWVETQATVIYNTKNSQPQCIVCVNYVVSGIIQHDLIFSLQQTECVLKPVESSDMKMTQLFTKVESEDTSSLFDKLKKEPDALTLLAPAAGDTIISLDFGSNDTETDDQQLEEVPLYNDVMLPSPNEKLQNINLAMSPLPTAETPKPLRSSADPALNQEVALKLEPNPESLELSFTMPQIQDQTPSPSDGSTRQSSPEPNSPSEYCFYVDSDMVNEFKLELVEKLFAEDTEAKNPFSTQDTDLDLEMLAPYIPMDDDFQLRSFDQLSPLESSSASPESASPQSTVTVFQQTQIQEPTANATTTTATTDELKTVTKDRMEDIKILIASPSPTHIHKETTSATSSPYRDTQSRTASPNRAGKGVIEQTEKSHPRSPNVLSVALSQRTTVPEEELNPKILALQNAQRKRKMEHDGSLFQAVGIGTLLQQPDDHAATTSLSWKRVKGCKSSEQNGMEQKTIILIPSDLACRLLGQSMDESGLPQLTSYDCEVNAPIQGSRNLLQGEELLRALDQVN
Chain of Paired box protein Pax-6 (Homo sapiens) (P26367 whole entry, looked up): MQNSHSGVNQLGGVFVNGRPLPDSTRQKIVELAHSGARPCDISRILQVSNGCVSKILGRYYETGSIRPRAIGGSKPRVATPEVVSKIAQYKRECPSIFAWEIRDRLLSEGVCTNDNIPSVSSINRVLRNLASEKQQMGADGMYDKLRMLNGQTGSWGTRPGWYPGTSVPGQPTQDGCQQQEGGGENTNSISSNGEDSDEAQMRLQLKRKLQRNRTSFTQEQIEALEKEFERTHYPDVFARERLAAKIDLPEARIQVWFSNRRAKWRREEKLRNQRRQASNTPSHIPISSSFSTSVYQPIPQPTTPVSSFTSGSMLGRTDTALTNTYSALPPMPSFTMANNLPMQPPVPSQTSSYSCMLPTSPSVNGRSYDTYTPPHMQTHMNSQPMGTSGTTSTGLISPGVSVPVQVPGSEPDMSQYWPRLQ
Chain of Hepatocyte nuclear factor 6 (Homo sapiens) (Q9UBC0 whole entry, looked up): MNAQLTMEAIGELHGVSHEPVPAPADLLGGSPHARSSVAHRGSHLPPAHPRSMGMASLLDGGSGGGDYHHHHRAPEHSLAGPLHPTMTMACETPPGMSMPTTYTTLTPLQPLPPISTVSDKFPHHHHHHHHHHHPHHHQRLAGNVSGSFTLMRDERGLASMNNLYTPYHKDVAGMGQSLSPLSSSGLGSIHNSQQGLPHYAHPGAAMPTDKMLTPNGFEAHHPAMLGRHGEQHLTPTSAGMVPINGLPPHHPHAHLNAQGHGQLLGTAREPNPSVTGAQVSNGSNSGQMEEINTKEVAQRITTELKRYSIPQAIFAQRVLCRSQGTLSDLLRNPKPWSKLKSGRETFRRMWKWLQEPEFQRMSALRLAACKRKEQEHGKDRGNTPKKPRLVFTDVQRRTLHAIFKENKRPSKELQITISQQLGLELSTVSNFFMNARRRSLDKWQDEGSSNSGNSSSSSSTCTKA
Chain of Heat shock factor protein 1 (Homo sapiens) (Q00613 whole entry, looked up): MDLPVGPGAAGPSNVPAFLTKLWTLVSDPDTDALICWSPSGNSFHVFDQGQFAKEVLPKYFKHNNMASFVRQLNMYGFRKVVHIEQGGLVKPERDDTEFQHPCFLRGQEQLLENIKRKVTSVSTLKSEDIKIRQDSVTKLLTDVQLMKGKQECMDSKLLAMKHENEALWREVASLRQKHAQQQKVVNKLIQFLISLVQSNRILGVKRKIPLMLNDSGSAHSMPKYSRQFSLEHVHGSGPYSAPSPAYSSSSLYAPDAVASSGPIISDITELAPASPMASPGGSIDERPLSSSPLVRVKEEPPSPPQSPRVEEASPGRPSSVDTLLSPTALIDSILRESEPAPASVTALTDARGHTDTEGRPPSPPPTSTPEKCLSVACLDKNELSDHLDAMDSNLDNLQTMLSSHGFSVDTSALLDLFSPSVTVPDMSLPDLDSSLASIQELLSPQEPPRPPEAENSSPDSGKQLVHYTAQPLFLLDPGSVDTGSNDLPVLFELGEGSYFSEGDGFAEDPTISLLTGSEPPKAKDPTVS

The term AC50 denotes the concentration at which the activity in the assay is half-maximal. With `Cn1sc(Cl)cc1=O`, the compound was called inactive in experiment [1], in experiment [2], in experiment [3], in [4], in experiment [5] and in experiment [6]. For the same compound, in [8], the compound was classed as inactive. Moreover, the AC50 in experiment [7] was 100 µM (active).

Take `CC(=O)C=C(C)C`: the compound was classed as inactive in experiment [1], in [2], in [3], in experiment [9], in experiment [4] and in experiment [5]. Besides, the result in experiment [6] and in [8] was inactive.

In the case of `CCCCP(CCCC)CCCC`, the compound was classed as inactive in [1], in experiment [2], in [9], in experiment [5] and in experiment [8]. The AC50 in experiment [6] is 23.6 µM (active).

In the case of `C[C@]12CC[C@H](O)CC1=CC[C@@H]1[C@@H]2CC[C@]2(C)C(=O)CC[C@@H]12`, the outcome in experiment [1], in [3], in [9], in [4], in [5] and in [7] was inactive. In experiment [8], the outcome was inactive.

As for `Cc1ccccc1C(=O)Nc1cccc(OC(C)C)c1`, the compound was classed as inactive in [1], in experiment [2], in [9], in experiment [4], in experiment [5] and in experiment [8]. Moreover, the AC50 in experiment [6] was 2.89 µM (active).

As to `CCCCCCCCC(=O)NCc1ccc(O)c(OC)c1`, the outcome in experiment [1], in experiment [10], in [4], in [5], in [7] and in experiment [8] was inactive. Moreover, the AC50 was 125 µM (active) in [3], 131 µM (active) in experiment [9] and 26.2 µM (active) in experiment [6].

Consider `N#Cc1ccccn1`, for which the compound was called inactive in experiment [1], in experiment [2], in experiment [9], in experiment [4], in experiment [5] and in [8].

As to `C=CCc1ccc(OC)cc1`, the compound was called inactive in experiment [1], in experiment [2], in [9], in [4], in [5] and in experiment [7]. For the same compound, the result in experiment [8] was inactive.

As for `N#CCCO`, the compound was called inactive in experiment [1], in experiment [2], in experiment [3], in experiment [9], in experiment [5] and in [7]. In experiment [8], the outcome was inactive.

Consider `ClC1=C(Cl)[C@]2(Cl)[C@H]3[C@H]([C@H]4C=C[C@H]3C4)[C@@]1(Cl)C2(Cl)Cl`, for which the call in experiment [1], in [3], in experiment [4], in experiment [5] and in experiment [8] was inactive. Further, the figures for the AC50 in experiment [2], in experiment [9] and in experiment [6] were 4.66 µM (active), 3.77 µM (active) and 1.6 µM (active), respectively.

As to `CCC1(c2ccc(N)cc2)CCC(=O)NC1=O` (centres undefined), the call in experiment [1], in [3], in experiment [5] and in experiment [8] was inactive.

As to `CC(C)C1CCC(Cc2ccc(Cl)cc2)C1(O)Cn1cncn1` (centres undefined), the compound was classed as inactive in experiment [1], in experiment [2], in experiment [3], in experiment [4], in [5] and in experiment [8]. Moreover, the concentration at half-maximal activity (AC50) in [9] was 11 µM (active); in [6], 1.04 µM (active).

`NNC(=S)NN`: the outcome in experiment [1], in experiment [2], in [3], in [5], in experiment [7] and in experiment [8] was inactive.

Consider `CCC[CH2][Sn]([Cl])([Cl])[Cl]`, for which the outcome in [1], in [2], in experiment [3], in experiment [9], in experiment [4] and in [5] was inactive. Also, the compound was called inactive in experiment [6] and in experiment [8].

With `COC[C@H](C)N(C(=O)CCl)c1c(C)csc1C`, the compound was called inactive in [1], in experiment [2], in experiment [9], in experiment [5], in experiment [7] and in experiment [8]. Besides, in experiment [6], the AC50 is 30.6 µM (active).

Take `Cc1ccc2ccccc2c1C`: the call in experiment [1], in experiment [2], in experiment [3], in [4], in experiment [5] and in [7] was inactive. The outcome in experiment [8] was inactive.

Turning to `CC(C)c1ccc(CO)cc1`, the result in experiment [1], in [2], in experiment [3], in experiment [9], in experiment [5] and in [6] was inactive. The call in [8] was inactive.

Take `C[C@]12CCC(=O)C[C@@H]1CC[C@@H]1[C@@H]2CC[C@]2(C)[C@@H](O)CC[C@@H]12`: the call in experiment [1], in experiment [10], in [3], in experiment [9], in [5] and in experiment [8] was inactive. Besides, the AC50 in experiment [9] was 87 µM (active) and 42.6 µM (active); in [6], 23.4 µM (active) and 23.5 µM (active) and 9.49 µM (active); in [8] it was 42.3 µM (active).
